Screening results as filed in PubChem.
The sample as a whole holds a higher share of hits than the screen did.
Pf Dd2 inh = Plasmodium falciparum Dd2 growth inhibition; hit rate 4.3% among 120,000; P. falciparum Dd2 growth, SYBR Green, 72 h; Potency, µM (top dose mostly 28.9 µM), for inactives: top-dose activity, negative = inhibition, hits mostly inhibitors; active = well fitted inhibition curve with a large enough effect;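 also: plate controls were DMSO vehicle for no effect and reference drug for full effect; nearly all actives have a fitted effect of over 65% in size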
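Infected erythrocytes (Dd2, 0.3% parasitemia, 2.5% hematocrit final) are added to compound in RPMI-1640/Albumax II medium, grown 72 h at 37C in low oxygen, then lysed with saponin/Triton-X containing SYBR Green and read by fluorescence.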
Active calls of the source: *; i = inactive; [ ] = remark or other dose. Potency is read from the fitted curve at half-maximal effect.

SMILES	Pf Dd2 inh
CC(C)CCNC(=O)c1ccc(-c2nnc3ccc(NC(=O)C4CCC4)cn23)cc1	2.8µM*
COCC(=O)N(C)C1CCc2ccccc21 (configuration not stated)	-21%[44.1 µM]
C#CCOc1ccc(-c2nnc(Nc3cccc(C)c3)c3ccccc23)cc1	-4%
COc1ccc(CCC(=O)N2CCCCCC2c2nnc(-c3ccccc3)o2)cc1 (configuration not stated)	-1%
CN1CCN([C@H]2[C@@H]3OC[C@@H](O3)[C@@H](NC(=O)Nc3ccccc3)[C@@H]2O)CC1	6%[44.1 µM]
CCN(C(=O)C(NS(=O)(=O)c1cccc2nsnc12)c1ccccc1)c1ccccc1 (configuration not stated)	-1%
Cc1cc2cc(-c3c(C)noc3C)nc(N3CCN(c4ccccn4)CC3)c2o1	-23%[44.1 µM]
O=C(Cc1ccccc1)N1CCC2(CC1)CC(N(Cc1ccccc1)C1CC1)CCO2 (configuration not stated)	i
CCN1C(=O)CCC2(C(=O)NCc3cccc(F)c3)CCCC=C12 (configuration not stated)	-6%
CCC1CCCCN1CCCNC(=O)c1ccc2c(c1)N(Cc1ccc(Cl)cc1)C(=O)c1ccccc1S2(=O)=O (configuration not stated)	4µM*
Cc1ccccc1Nc1c(-c2ccc(Cl)s2)nc2cccc(C)n12	-19%
c1ccc(C(CN2CCCC(N3CCN(c4ccccc4)CC3)C2)c2ccccc2)cc1 (configuration not stated)	i
CCS(=O)(=O)N(C1CC1)C1CCOC2(CCN(C(=O)NCc3ccccc3)CC2)C1 (configuration not stated)	i
Cc1noc(C)c1-c1cc2cc(CO)oc2c(NCC2CCOCC2)n1	i
NC1CCC(n2cc(C(=O)NCc3cc(-c4cccnc4)no3)nn2)CC1 (configuration not stated)	-20%
O=C(Cn1ccn2nc(-c3ccc(F)cc3)c(CO)c2c1=O)Nc1ccc(Br)cc1	-4%
CC1CCc2nn3ccn(CC(=O)NCc4ccccc4)c(=O)c3c2C1 (configuration not stated)	-9%
COc1ccc(C2Cn3nnc(-c4nc(-c5ccc(C)cc5)no4)c3CO2)cc1 (configuration not stated)	i
COC[C@@H]1CN(C(=O)c2nn(C)c3ccccc23)C[C@H]1c1nc(C)no1	i
COc1ccc(S(=O)(=O)N2CCC3(CCCNC3)C2)c(OC)c1 (configuration not stated)	-21%
COc1cc2[nH]c(=O)n(CCCC(=O)N3CCN(c4cccc(C(F)(F)F)c4)CC3)c(=O)c2cc1OC	i
CC(=O)N1C[C@@H](C(=O)NCCc2c(C)noc2C)[C@H](c2nc(C)no2)C1	-20%
O=C1CC(c2ccccc2)N(Cc2ccncc2)CCCN(C(=O)c2ccsc2)CCN1 (configuration not stated)	5.6µM*
Cc1ncccc1OC1(C(=O)O)CCN(C(=O)c2cccc(F)c2)CC1	4%
Cc1cc2nn(-c3ccc(F)cc3)nc2cc1NC(=O)c1cc(Cl)ccc1Cl	28%
SMILES	Pf Dd2 inh
CN1C[C@H](NC(=O)NC2(c3ccccc3)CCOCC2)CCC[C@@H](C(=O)NCc2cc(F)cc(F)c2)CC1=O	i
Cc1ccc(NC(=O)Cn2c(CCC(=O)O)ccc2-c2cccs2)cc1	7%
O=C1[C@@H]2C[C@@H](CN2C(=O)C2CC2)Oc2ccccc2N1Cc1ccccc1	i
CCn1nccc1-c1nc(-c2nnn3c2COC(c2ccc(C)cc2)C3)no1 (configuration not stated)	-19%
NC(=O)c1cc[nH]c1C1CCCN(S(=O)(=O)c2cnc[nH]2)C1 (configuration not stated)	1%
COc1ccc(-c2ccc3nnc(CNC(=O)c4ccc(OC)nc4OC)n3n2)cc1	i
Cc1ccc(NC(=O)Cn2c(N(C)Cc3ccccc3)nc(C)cc2=O)c(C)c1	i
Cc1ccc(NC(=O)N2CCC3(CC2)SCC(=O)N3Cc2ccccc2)cc1	i
COc1ccc(-c2oc3ncn4nc(-c5ccccc5C)nc4c3c2-c2ccc(OC)cc2)cc1	58%
CC(=O)N1CCC(N[C@@H]2CO[C@H](CNS(=O)(=O)c3ccc(C)cc3)[C@H]2O)CC1	-4%[44.1 µM]
COc1ccc(C(NC(=O)Cn2cccnc2=O)C2CC(O)C2)cn1 (configuration not stated)	0%
Cc1cccc(N(C)c2nc3ccccc3c3nnc(C)n23)c1	0.45µM*
COC(=O)c1sc2c(c1C)c(=O)n(-c1ccccc1)c(=O)n2CC(=O)Nc1cccc(C)c1	11µM*
Cc1ccc(-n2c(C3CCN(C(=O)c4ccc(C(C)(C)C)cc4)CC3)n[nH]c2=O)cc1	4.5µM*
O=C(NCc1cccc(Cl)c1)c1ccc2nc(N3CCCCC3)sc2c1	i
Cc1cccc(Nc2nnc(-c3ccc(C)c(S(=O)(=O)NCC4CCCO4)c3)c3ccccc23)c1 (configuration not stated)	4.5µM*
CCC(C)NC(=O)CC1Sc2ncccc2N(CC)C1=O (configuration not stated)	-8%
Cc1ccncc1C(=O)N1CCCn2ccnc2C1c1ccccc1 (configuration not stated)	-14%
COc1ccc(-c2cc(-c3ccccc3)nc(SCC(=O)Nc3ccccc3F)c2C#N)cc1	22%
Cn1c(Cn2ccnc2)nnc1C1CCCN(C(=O)CSCC2CC2)C1 (configuration not stated)	-1%
CCCc1noc(-c2cccn3c(CNC(=O)c4ccc(C)cc4)nnc23)n1	13µM*
COCc1cc(C[C@H]2CNCC[C@H]2CC(=O)N2CCc3cc(OC)c(OC)cc3C2)no1	i
CC(C)N1C(=O)C2(CCCC2)C1C(=O)NCCCN1CCCC1 (configuration not stated)	-6%
O=C1c2c(nc(COc3ccc(F)cc3)n2Cc2ccccc2)NCCN1CCOc1ccccc1	5.6µM*
CCCOc1ccc(C2c3c(-c4ccccc4O)n[nH]c3C(=O)N2CCc2ccccc2)cc1OCC (configuration not stated)	4.5µM*
SMILES	Pf Dd2 inh
COc1ccc(C(=O)NC2CCN(C(=O)N3CC4CC(C3)[C@H]3CCCC(=O)N3C4)CC2)c(OC)n1 (some centres not stated)	5µM*
COc1ccc(CCN2C(=O)N(c3ccccc3)C(=O)C2CC(=O)Nc2ccccc2)cc1 (configuration not stated)	i
O=C(c1ccco1)N1CC(Oc2ccc(-c3nc(-c4ccccc4)no3)cc2)C1	-6%[5.79 µM]
CN(C)[C@@H]1CO[C@H](CNC(=O)c2ccccc2)[C@H]1O	19%[44.1 µM]
O=C1NCCCCCN(Cc2cccnc2)[C@@H]2CN(C(=O)NCCc3ccccc3)CC[C@@H]12	-13%
CCc1nc2c(c(-c3ccc(O)cc3)n1)CN(Cc1ccc(OC)cc1)CC2	-17%
CC1CCN(c2nc3c(S(=O)(=O)c4ccccc4)nnn3c3ccsc23)CC1	10%
O=C(CCC(=O)N1CC2CCCN2c2ccccc21)NCc1cccc(Cl)c1 (configuration not stated)	11%
COc1cccc(CN2CCc3c(cc(C(=O)Nc4ccccc4)n3C)C2)c1	1.1µM*
